# Source: PubChem BioAssay
# Activity calls are given as the source filed them. Unless noted, no rule for the calls is given here.
# Experiments:
# [1] = blood-stage malaria parasite viability loss – strain 3D7, DAPI fluorescence, 100 nL, primary screen (AID 1184);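 also: parasites grown inside human red blood cells in medium with human serum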; conditions: P. falciparum 3D7 growth, 3 d, higher = more signal
# [2] = molecular target: Homeobox protein Hox-A13 (Mus musculus) (UniProt Q62424); experiment: disruptors of Hoxa13 oligonucleotide interaction – biochemical, fluorescence polarization, labeled oligonucleotide, primary screen (AID 1185); conditions: Hoxa13:DNA binding, 15 min, higher = more signal, called active from +8 up or from −8 down
# [3] = blockers of DNA damage checkpoint Chk1 activation – imaging, HeLa, hydroxyurea, phospho-Chk1 antibody, percent positive cells, primary screen (AID 1186); conditions: hydroxyurea-induced phospho-Chk1 immunofluorescence imaging, higher = more signal
# [4] = blockers of DNA damage checkpoint Chk1 activation – imaging, HeLa, hydroxyurea, phospho-Chk1 nuclear intensity, primary screen (AID 1187); conditions: hydroxyurea-induced phospho-Chk1 immunofluorescence imaging, higher = more signal; also: test concentration not given here
# Homeobox protein Hox-A13 (Mus musculus), sequence (Q62424 whole entry, looked up): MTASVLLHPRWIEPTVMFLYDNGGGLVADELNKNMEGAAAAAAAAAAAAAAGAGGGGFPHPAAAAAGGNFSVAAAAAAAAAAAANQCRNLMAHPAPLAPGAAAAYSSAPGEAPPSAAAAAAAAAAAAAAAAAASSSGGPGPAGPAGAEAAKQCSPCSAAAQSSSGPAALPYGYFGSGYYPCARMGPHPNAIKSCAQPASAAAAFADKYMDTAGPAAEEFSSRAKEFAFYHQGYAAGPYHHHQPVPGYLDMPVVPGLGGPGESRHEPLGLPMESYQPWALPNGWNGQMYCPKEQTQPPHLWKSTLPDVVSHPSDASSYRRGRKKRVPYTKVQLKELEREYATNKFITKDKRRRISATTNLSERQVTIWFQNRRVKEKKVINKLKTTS
SMILES,z-score [1],z-score [2],z-score [3],z-score [4]
C=CCOC(=O)[C@H]1[C@@H]2C(=O)O[C@@H](c3ccccc3)[C@@H](c3ccccc3)N2[C@@H](c2ccc(OCCOC(=O)[C@H]3C[C@H]4C(=O)N5CCC[C@H]5C(=O)N4[C@H]3c3cccc(OCCO)c3)cc2)[C@]12C(=O)Nc1ccccc12,-1.9,1.42 (inactive),0.217 (inactive),0.5 (inactive)
COc1ccc([Si](C)(C)[C@@H]2[C@@H](CC(=O)N3CCC[C@H]3CO)O[C@]3(C(=O)N(Cc4ccc(N5CCC5=O)cc4)c4ccccc43)[C@H]2C)cc1,-0.0482,-2.83 (inactive),-0.245 (inactive),0.476 (inactive)
C=CCC(OC(C)=O)[C@@H]1[C@@H](N(Cc2cccc3ccccc23)C(=O)Cc2ccc(OC)cc2)c2cc(OCCCO)ccc2N1C(=O)Cc1ccc(OC)cc1 (stereo partly drawn),-2.1,-2.18 (inactive),0.162 (inactive),0.268 (inactive)
C=C(CCCC)/C(=C/C[C@@H](OC(=O)c1ccncc1)c1ccc(OCCO)cc1)c1cnc2ccccc2c1,-2.84,-2.35 (inactive),-0.191 (inactive),-0.181 (inactive)
CC(C)[Si](C#C[Si](C(C)C)(C(C)C)C(C)C)(O[C@H](C)c1cn([C@H](C)c2ccccc2)nn1)C(C)C,-0.628,-0.0303 (inactive),-0.0899 (inactive),0.346 (inactive)
COC(=O)c1c2oc(c1C(=O)OC)C(=O)N[C@@H](C(C)C)Cn1nncc1C1(CCCCC1)NC(=O)N[C@H](CO)CC2,0.0974,-1.72 (inactive),-0.259 (inactive),0.158 (inactive)
CCOC(=O)C[C@H]1[C@H](OC(=O)Cc2ccc3c(c2)OCO3)[C@@H](NC(=O)c2ccc3ccccc3c2)c2cc(OCCCO)ccc2N1C(=O)c1ccc2ccccc2n1,-1.29,-2.66 (inactive),-0.926 (inactive),-0.612 (inactive)
COc1ccc([Si](C)(C)[C@H]2[C@H](CCO)O[C@@]3(C(=O)N(Cc4ccc(N5C(=O)c6cccc7cccc5c67)cc4)c4ccccc43)[C@@H]2C)cc1,-1.23,-0.82 (inactive),-1.48 (inactive),-1.39 (inactive)
C=C(CCCC)/C(=C/C[C@H](OC(=O)c1ccncc1)c1ccc(CO)o1)c1cnc2ccccc2c1,-0.209,-4.76 (inactive),-0.762 (inactive),-0.937 (inactive)
C=C(C(=O)CC[C@H](OC(C)=O)c1ccc(CO)o1)C(C)C,-2.1,-2.79 (inactive),-0.17 (inactive),-0.428 (inactive)
COCCOC(=O)N1C(=O)[C@@]2(c3ccccc31)[C@H](C(=O)Nc1nc3ccccc3s1)[C@H]1C(=O)O[C@H](c3ccccc3)[C@H](c3ccccc3)N1[C@@H]2c1ccc(O)cc1,0.112,0.895 (inactive),-0.2 (inactive),0.3 (inactive)
CC(C)N1CC=CC23O[C@@H]4/C=C\CCCOC(=O)C4[C@H]2C(=O)N(CCCO)[C@@H]3C1=O (stereo partly drawn),-0.723,-4.49 (inactive),-0.235 (inactive),0.101 (inactive)
COCCCNC(=O)[C@@]1(Cc2ccccc2CN=[N+]=[N-])COC(c2ccc(OCCCO)cc2)=N1,-2.1,-4.83 (inactive),-0.742 (inactive),-0.73 (inactive)
CC(C)(C)OC(=O)CC[C@@]1(C(=O)N2CCOCC2)N=C(c2ccc(OCCCO)cc2)O[C@@H]1c1ccccc1,-1.19,-4.03 (inactive),-0.31 (inactive),-0.323 (inactive)
COc1ccc(C#Cc2ccc3c(c2)[C@]2(C(=O)N3)[C@H](c3ccc(O)cc3)N3[C@H](c4ccccc4)[C@H](c4ccccc4)OC(=O)[C@H]3[C@@H]2C(=O)N2CCN(c3ncccn3)CC2)cc1,-2.28,0.562 (inactive),0.396 (inactive),0.583 (inactive)
CC(C)C(CO)N1C(=O)[C@@H]2[C@H]3C(=O)OCC=C[C@H]3OC23C=CCN(Cc2ccccc2)C(=O)[C@@H]13 (stereo partly drawn),-0.383,-2.93 (inactive),-0.228 (inactive),-0.647 (inactive)
O=C(O)[C@H]1C[C@H]2C(=O)NCC(=O)N2[C@H]1c1cccc(OCCO)c1,-0.52,-3.76 (inactive),0.328 (inactive),0.212 (inactive)
O=C(N1CCCCC1)[C@@]1(Cc2ccccc2)N=C(c2ccc(OCCCO)cc2)O[C@H]1c1ccccc1,-2.18,-3.68 (inactive),-1.29 (inactive),-1.55 (inactive)
COCCOC(=O)N1C(=O)[C@@]2(c3cc(C#CC4(O)CCCCCC4)ccc31)[C@H](c1ccc(O)cc1)N1[C@H](c3ccccc3)[C@H](c3ccccc3)OC(=O)[C@H]1[C@@H]2C(N)=O,-0.5,-2.38 (inactive),0.178 (inactive),0.0653 (inactive)
COc1ccc([Si](C)(C)[C@H]2[C@H](CC(=O)N(CCO)Cc3ccccc3)O[C@@]3(C(=O)N(Cc4cccc(N5C(=O)COc6ccccc65)c4)c4ccccc43)[C@@H]2C)cc1,-2.28,-1.15 (inactive),-0.567 (inactive),0.722 (inactive)
CCN(CC)c1ccc(N2CC=CC34O[C@@H]5C=CCOC(=O)[C@@H]5[C@H]3C(=O)N(C(CO)C(C)C)[C@@H]4C2=O)cc1 (stereo partly drawn),-0.45,-3.03 (inactive),-0.623 (inactive),0.286 (inactive)

SMILES,z-score [1],z-score [2],z-score [3],z-score [4]
CCCNC(=O)[C@@]1(Sc2ccc(C)cc2)CC(=O)N(Cc2cc(C(F)(F)F)cc(C(F)(F)F)c2)[C@@H]1c1ccc(CO)cc1I,-0.975,-2.86 (inactive),-0.661 (inactive),-0.6 (inactive)
COc1ccc([Si](C)(C)[C@@H]2[C@@H](CC(=O)N3CCC[C@H]3CO)O[C@]3(C(=O)N(Cc4ccc(I)cc4)c4ccccc43)[C@H]2C)cc1,-2.17,-2.86 (inactive),-0.703 (inactive),-0.413 (inactive)
C#CCOc1ccc(C[C@H]2C(=O)O[C@H](Cc3ccccc3)[C@H](/C=C/C3CC3)N2CC#C)cc1,-1.13,-0.167 (inactive),-0.54 (inactive),-0.582 (inactive)
C[N+](C)(C)CCCC[C@@H]1NC(=O)[C@H]2C[C@@H](C(=O)NCCCCCN)[C@@H](c3cccc(OCCO)c3)N2C1=O,-1.09,-2.19 (inactive),0.287 (inactive),0.7 (inactive)
COc1ccc([Si](C)(C)[C@H]2[C@H](CC(=O)N3Cc4ccccc4C[C@H]3CO)O[C@@]3(C(=O)N(Cc4cccc(N5C(=O)COc6ccccc65)c4)c4ccccc43)[C@@H]2C)cc1,-2.22,-1.82 (inactive),-0.558 (inactive),-0.221 (inactive)
C=CC[C@@H](OC(=O)Nc1ccc(SC)cc1)c1ccc(OCCO)cc1,0.246,-5.9 (inactive),-0.0622 (inactive),0.593 (inactive)
COc1ccc([Si](C)(C)[C@H]2[C@H](CC(=O)N(CCO)Cc3ccccc3)O[C@@]3(C(=O)N(Cc4ccc(N5CCOC5=O)cc4)c4ccccc43)[C@@H]2C)cc1,-1.04,-1.48 (inactive),-0.0614 (inactive),0.0752 (inactive)
CC(CO)N1C(=O)[C@@H]2C3C(=O)OCCC/C=C\[C@H]3OC23C=CCN(Cc2ccccc2)C(=O)[C@@H]13 (stereo partly drawn),-0.518,-5.46 (inactive),-0.6 (inactive),-0.674 (inactive)
[N-]=[N+]=NCc1ccccc1C[C@@]1(C(=O)O)N=C(c2ccc(OCCCO)cc2)O[C@@H]1c1ccccc1,-0.455,-5.05 (inactive),0.0912 (inactive),0.429 (inactive)
NCCCCCCNC(=O)[C@@H]1C[C@@H]2C(=O)N[C@@H](Cc3ccccc3)C(=O)N2[C@@H]1c1ccc(O)cc1,-0.18,-1.74 (inactive),1 (inactive),0.982 (inactive)
COCCCN1C(=O)[C@@]2(Cc3ccccc31)c1ccccc1C(=O)N(Cc1ccccc1Cl)[C@H]2c1ccc(CO)cc1,-0.7,-0.759 (inactive),-0.83 (inactive),-0.981 (inactive)
CCOC(=O)C[C@H]1[C@H](OC(=O)c2cc3ccccc3oc2=O)[C@@H](NC(=O)c2ccccc2)c2cc(OCCCO)ccc2N1C(=O)Cc1ccc(OC)cc1,-2.11,-0.814 (inactive),-0.35 (inactive),-0.0607 (inactive)
C=C(COC)/C(=C/C[C@H](OC(C)=O)c1ccc(CO)o1)c1cnc2ccccc2c1,-0.649,-4.41 (inactive),-0.595 (inactive),-0.669 (inactive)
O=C1c2ccccc2C(=O)c2cc([C@H]3Oc4ccccc4S(=O)(=O)N4CCC[C@@H]34)ccc21,-1.27,-3.19 (inactive),-0.4 (inactive),-0.252 (inactive)
CC(=O)OC(C/C=C\B1OC(C)(C)C(C)(C)O1)c1ccccc1 (stereo not drawn),-1.41,-1.28 (inactive),-0.873 (inactive),-1.16 (inactive)
CO[C@H]1O[C@H](CO)[C@@H](OC(=O)CCc2ccccc2)[C@@H]2OC(=O)[C@H](Cc3ccccc3)C/C=C/C[C@@H](Cc3ccccc3)C(=O)O[C@@H]12,-1.58,-2.71 (inactive),-0.527 (inactive),-0.474 (inactive)
O=C(NC1CC1)[C@@H]1c2ccccc2C(=O)N(Cc2ccccc2C(F)(F)F)[C@H]1c1ccc(CO)cc1,-0.358,-1.7 (inactive),-0.14 (inactive),0.177 (inactive)
C=CCNC(=O)[C@@H]1[C@H]2C(=O)O[C@H](c3ccccc3)[C@H](c3ccccc3)N2[C@H](c2ccc(O)cc2)[C@@]12C(=O)N(C(=O)OCCOC)c1ccc(C#Cc3ccc(OC)cc3)cc12,-1.08,-0.182 (inactive),0.148 (inactive),0.446 (inactive)
COCCOC(=O)N1C(=O)[C@@]2(c3cc(C#CCNC(N)=O)ccc31)[C@H](C(=O)NC[C@H](O)c1ccccc1)[C@H]1C(=O)O[C@H](c3ccccc3)[C@H](c3ccccc3)N1[C@@H]2c1ccc(O)cc1,0.418,-2.4 (inactive),-0.134 (inactive),-0.595 (inactive)
C=C[C@H](OC)[C@@H](OC(=O)Nc1ccc(OC)cc1)c1ccc(OC)c(O)c1,-0.294,-2.75 (inactive),0.0254 (inactive),0.471 (inactive)
COc1ccc([Si](C)(C)[C@H]2[C@H](CC(=O)N(CCO)Cc3ccccc3)O[C@@]3(C(=O)N(Cc4ccc(N5CCC5=O)cc4)c4ccccc43)[C@@H]2C)cc1,-1.24,-0.622 (inactive),-0.632 (inactive),-0.0543 (inactive)
